This is an account of results in PubChem BioAssay.

The source made the active and inactive calls. Cut-off read from the data, not from the text of the source: active = fold change permeability below about 0.7 or above about 1.3; inactive = in between.

The nature of the assay: compounds altering in vitro BBB leakiness – cell-based, FITC-avidin fluorescence, HTS, primary screen (AID 1963498). Note: test concentration not given here. Particulars: brain endothelial barrier, actives lie on both sides.
For the compound `Cn1c(CNc2ccc(C(=N)N)cc2)nc2cc(C(=O)N(CCC(=O)O)c3ccccn3)ccc21`, the fold change permeability was 1.1 (inactive). For the compound `CN(C)CCCNC(=O)c1ccc(-c2cc(O)c3ncccc3c2)cc1`, the fold change permeability is 0.8 (inactive).

For `Cc1ccc(CNCC2(F)CCN(C(=O)c3ccc(F)c(Cl)c3)CC2)nc1`, the fold change permeability was 1.3 (active).

In the case of `CCN(CC)CCCCCCCCOC(=O)c1cc(OC)c(OC)c(OC)c1`, the fold change permeability is 1.1 (inactive). To `COC(=O)C1=C(C)NC(C)=C(C(=O)O[C@@H]2CCCN(Cc3ccccc3)C2)[C@@H]1c1cccc([N+](=O)[O-])c1` belongs 1.4 (active). Turning to `NC(N)=NCc1cccc(I)c1`, the fold change permeability is 0.9 (inactive).

Regarding `CC[C@H]1OC(=O)[C@H](C)C(=O)[C@H](C)[C@@H](O[C@@H]2O[C@H](C)C[C@H](N(C)C)[C@H]2O)[C@](C)(OC)C[C@@H](C)C(=O)[C@H](C)[C@H]2N(CCCCn3cnc(-c4cccnc4)c3)C(=O)O[C@]12C`, the fold change permeability was 0.7 (active). For `CCc1ccc(OCC(=O)Nc2ccc(F)c([N+](=O)[O-])c2)cc1`, the fold change permeability is 1.1 (inactive).

`CCN1CCC[C@H]1CNC(=O)c1cc(S(N)(=O)=O)ccc1OC`: the fold change permeability is 0.7 (active). On to `Oc1ccc(/C=C/c2cc(O)cc(O)c2)cc1`, for which the fold change permeability was 1.7 (active). As for `N#C/C(=C\c1ccc(O)c(O)c1)C(=O)c1ccc(O)c(O)c1`, the fold change permeability was 1.8 (active). For the compound `C=CCNc1ncnc2ccc(Br)cc12`, the fold change permeability was 1.2 (inactive). `c1ccc2c(c1)CCC[C@H]2Nc1nc2ccccc2[nH]1`: the fold change permeability is 1.3 (active). `NNCCc1ccccc1`: the fold change permeability was 1.1 (inactive). For the compound `COCCOC(=O)C1=C(C)NC(C)=C(C(=O)OC(C)C)C1c1cccc([N+](=O)[O-])c1` (centres undefined), the fold change permeability is 0.7 (active). The result for `Fc1ccc(-c2ccc(Nc3nc(Cl)nc(Cl)n3)cc2)cc1` reads 0.9 (inactive); that for `O=C(O)c1cc2cc(F)ccc2[nH]1`, 1.2 (inactive); that for `Cc1ccc(S(=O)(=O)/C=C/C#N)cc1`, 1.1 (inactive).

With `COc1ccc(/C=C/C(=O)Nc2ccc(C(F)(F)F)cc2)cc1OC`, the fold change permeability is 1.6 (active).

Regarding `N#Cc1ccc(-c2csc(NN=C3CCCC3)n2)cc1`, the fold change permeability was 1.7 (active). Turning to `O=c1cc2c(=O)oc3cc(O)c(O)oc3c2c(O)c1O`, the fold change permeability was 1.9 (active). For `COc1ccc(/C=C/C(=O)Nc2ccccc2C(=O)O)cc1OC`, the fold change permeability was 1.4 (active). Consider `CN1CCN2c3ccccc3Cc3ccccc3C2C1` (centres undefined), for which the fold change permeability was 1.1 (inactive).

As for `COc1cc(C(=O)OCCCN2CCCN(CCCOC(=O)c3cc(OC)c(OC)c(OC)c3)CC2)cc(OC)c1OC`, the fold change permeability is 1.5 (active). For `c1ccc2c(c1)CCCC2C1=NCCN1` (centres undefined), the fold change permeability is 0.7 (active). On to `CC[C@]1(O)C[C@H]2CN(CCc3c([nH]c4ccccc34)[C@@](C(=O)OC)(c3cc4c(cc3OC)N(C=O)[C@H]3[C@@](O)(C(=O)OC)[C@H](OC(C)=O)[C@]5(CC)C=CCN6CC[C@]43[C@@H]65)C2)C1`, for which the fold change permeability is 2.1 (active). The result for `CC(C)Cn1c(=O)n(C)c(=O)c2[nH]cnc21` reads 0.7 (active); that for `Oc1ccc(O)cc1`, 1.4 (active). On to `CCCn1c(=O)c2[nH]c(-c3ccc(S(=O)(=O)O)cc3)nc2n(CCC)c1=O`, for which the fold change permeability was 1.1 (inactive). `C#CC(N)CCC(=O)O` (centres undefined): the fold change permeability was 1.1 (inactive). As for `CCCCCN(CCCCC)C(=O)C(CCC(=O)O)NC(=O)c1ccc(Cl)c(Cl)c1` (centres undefined), the fold change permeability is 1.4 (active). As for `NS(=O)(=O)c1cc2c(cc1Cl)NC=NS2(=O)=O`, the fold change permeability is 0.9 (inactive). With `CC(/C=C/c1cccc(Oc2ccc(F)cc2)c1)N(O)C(N)=O` (centres undefined), the fold change permeability is 1.1 (inactive).

As for `Cc1ccccc1/C=C/C1=NCCN1`, the fold change permeability is 0.7 (active). As for `CC(=O)N[C@@H](CS)C(=O)O`, the fold change permeability is 1.1 (inactive).

Turning to `NC(=NCc1ccccc1)NC(=O)c1nc(Cl)c(N)nc1N`, the fold change permeability is 1 (inactive). To `CCN1CCCC1CNC(=O)c1cc(S(=O)(=O)CC)c(N)cc1OC` (centres undefined) belongs 0.7 (active); to `CCOc1cc(C(=O)Nc2ccc(Cl)c(-c3nc4ccccc4[nH]3)c2)cc(OCC)c1OCC`, 1.7 (active). As for `c1ccc(CN2CCC3(CCCc4ccccc43)CC2)cc1`, the fold change permeability is 1.6 (active).
